Data taken from ChEMBL document CHEMBL3988442, “University of Dundee, Small-Polar-MMV Screening Library” (2021).
For part of these data: Results with a measured potency or affinity are listed apart.

Key:
Design in all cases: scale not given: direction of the effect not stated beside the values
[1] = molecular target: Protein translocase subunit SecA (Escherichia coli (strain K12)) (UniProt P10408); test: Assay to Identify E. coli SecA ATPase Inhibitors; assay type: functional; conditions: 30 µM
Chain of Protein translocase subunit SecA (Escherichia coli (strain K12)) (P10408 whole entry): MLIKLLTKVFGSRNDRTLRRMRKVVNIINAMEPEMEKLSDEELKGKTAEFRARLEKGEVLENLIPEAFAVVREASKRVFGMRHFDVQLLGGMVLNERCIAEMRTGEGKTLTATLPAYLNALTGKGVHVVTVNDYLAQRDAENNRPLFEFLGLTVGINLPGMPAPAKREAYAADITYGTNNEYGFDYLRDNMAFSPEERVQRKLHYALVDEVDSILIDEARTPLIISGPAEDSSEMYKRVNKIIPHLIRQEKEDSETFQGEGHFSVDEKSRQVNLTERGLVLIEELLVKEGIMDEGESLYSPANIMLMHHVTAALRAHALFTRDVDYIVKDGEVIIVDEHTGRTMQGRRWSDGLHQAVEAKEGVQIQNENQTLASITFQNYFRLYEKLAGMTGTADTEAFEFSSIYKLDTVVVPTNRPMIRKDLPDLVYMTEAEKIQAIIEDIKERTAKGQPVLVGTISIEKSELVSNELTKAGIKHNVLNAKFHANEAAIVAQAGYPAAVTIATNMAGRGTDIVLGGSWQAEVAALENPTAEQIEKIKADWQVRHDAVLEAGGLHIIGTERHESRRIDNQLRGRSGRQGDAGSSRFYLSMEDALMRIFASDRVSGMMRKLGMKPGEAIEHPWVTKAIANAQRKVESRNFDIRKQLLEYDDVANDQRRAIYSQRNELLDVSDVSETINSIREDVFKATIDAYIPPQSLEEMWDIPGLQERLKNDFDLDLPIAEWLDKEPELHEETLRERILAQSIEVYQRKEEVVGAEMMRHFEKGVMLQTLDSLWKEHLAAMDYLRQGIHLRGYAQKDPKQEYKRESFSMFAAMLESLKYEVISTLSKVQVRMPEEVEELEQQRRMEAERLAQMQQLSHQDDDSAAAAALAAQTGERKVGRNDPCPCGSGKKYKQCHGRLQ

[2] = molecular target: T1, Ubiquitin-activating enzyme e1, putative (Leishmania donovani (strain BPK282A1)) (UniProt E9BSI1); test: Leishmania donovani Ubiquitin Activating Enzyme (LdE1); assay type: functional; conditions: 30 µM
T1 sequence (whole entry): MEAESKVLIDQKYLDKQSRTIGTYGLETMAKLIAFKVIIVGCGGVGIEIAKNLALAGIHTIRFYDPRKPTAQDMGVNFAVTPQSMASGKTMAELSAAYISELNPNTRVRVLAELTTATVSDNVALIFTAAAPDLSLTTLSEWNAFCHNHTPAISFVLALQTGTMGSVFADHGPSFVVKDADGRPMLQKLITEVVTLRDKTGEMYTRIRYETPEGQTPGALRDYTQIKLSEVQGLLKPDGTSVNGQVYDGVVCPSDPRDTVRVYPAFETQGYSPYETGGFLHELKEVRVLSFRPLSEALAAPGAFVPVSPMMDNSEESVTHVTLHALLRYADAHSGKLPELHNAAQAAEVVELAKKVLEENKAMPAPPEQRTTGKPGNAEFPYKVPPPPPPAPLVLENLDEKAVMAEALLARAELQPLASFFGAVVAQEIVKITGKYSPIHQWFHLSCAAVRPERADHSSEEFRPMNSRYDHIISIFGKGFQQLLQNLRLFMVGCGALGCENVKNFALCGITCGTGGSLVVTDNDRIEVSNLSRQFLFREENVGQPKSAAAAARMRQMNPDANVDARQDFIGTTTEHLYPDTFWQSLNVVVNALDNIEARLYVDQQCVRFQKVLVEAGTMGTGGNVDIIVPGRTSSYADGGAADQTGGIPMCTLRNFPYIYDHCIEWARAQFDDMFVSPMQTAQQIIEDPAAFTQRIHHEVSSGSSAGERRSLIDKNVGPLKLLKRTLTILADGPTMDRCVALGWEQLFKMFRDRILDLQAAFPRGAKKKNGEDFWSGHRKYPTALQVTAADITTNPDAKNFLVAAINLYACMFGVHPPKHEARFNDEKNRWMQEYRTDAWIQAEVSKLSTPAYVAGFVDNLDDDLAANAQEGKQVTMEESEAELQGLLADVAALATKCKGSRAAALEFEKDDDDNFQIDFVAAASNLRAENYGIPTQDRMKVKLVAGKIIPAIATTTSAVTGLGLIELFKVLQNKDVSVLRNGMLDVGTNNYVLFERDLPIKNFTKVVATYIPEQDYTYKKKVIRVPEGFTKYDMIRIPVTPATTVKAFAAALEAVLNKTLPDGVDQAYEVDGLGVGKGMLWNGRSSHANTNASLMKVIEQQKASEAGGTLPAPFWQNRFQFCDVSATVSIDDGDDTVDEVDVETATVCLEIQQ

[3] = molecular target: T2, Aspartate--tRNA(Asp/Asn) ligase (Mycobacterium tuberculosis (strain ATCC 25618 / H37Rv)) (UniProt P9WFW3); test: Assay for Asp RNA synthetase-1 from Mycobacterium tuberculosis; assay type: functional; conditions: 30 µM; note: in the data most compounds retested in dose-response had high values
T2 sequence (whole entry): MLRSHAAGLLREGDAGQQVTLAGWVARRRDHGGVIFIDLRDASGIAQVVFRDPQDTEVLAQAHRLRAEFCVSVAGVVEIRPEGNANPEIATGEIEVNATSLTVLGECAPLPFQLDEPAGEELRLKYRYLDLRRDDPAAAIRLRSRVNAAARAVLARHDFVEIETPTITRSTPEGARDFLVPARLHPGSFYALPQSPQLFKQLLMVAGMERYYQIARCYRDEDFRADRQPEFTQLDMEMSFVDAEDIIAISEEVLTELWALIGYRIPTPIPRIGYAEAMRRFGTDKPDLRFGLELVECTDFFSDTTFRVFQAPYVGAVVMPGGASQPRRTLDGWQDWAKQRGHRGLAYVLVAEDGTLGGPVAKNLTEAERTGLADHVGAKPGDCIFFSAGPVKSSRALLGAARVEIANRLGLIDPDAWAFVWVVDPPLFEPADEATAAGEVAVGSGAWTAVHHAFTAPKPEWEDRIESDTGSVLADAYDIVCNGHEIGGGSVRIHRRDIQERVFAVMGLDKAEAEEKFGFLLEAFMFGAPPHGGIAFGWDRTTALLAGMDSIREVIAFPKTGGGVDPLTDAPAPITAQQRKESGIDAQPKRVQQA

[4] = molecular target: Sialic acid-binding Ig-like lectin 9 (Homo sapiens) (UniProt Q9Y336); test: Hs-Siglec9 ALPHAscreen SOP 20170721; conditions: 10 µM
Chain of Sialic acid-binding Ig-like lectin 9 (Homo sapiens) (Q9Y336 whole entry): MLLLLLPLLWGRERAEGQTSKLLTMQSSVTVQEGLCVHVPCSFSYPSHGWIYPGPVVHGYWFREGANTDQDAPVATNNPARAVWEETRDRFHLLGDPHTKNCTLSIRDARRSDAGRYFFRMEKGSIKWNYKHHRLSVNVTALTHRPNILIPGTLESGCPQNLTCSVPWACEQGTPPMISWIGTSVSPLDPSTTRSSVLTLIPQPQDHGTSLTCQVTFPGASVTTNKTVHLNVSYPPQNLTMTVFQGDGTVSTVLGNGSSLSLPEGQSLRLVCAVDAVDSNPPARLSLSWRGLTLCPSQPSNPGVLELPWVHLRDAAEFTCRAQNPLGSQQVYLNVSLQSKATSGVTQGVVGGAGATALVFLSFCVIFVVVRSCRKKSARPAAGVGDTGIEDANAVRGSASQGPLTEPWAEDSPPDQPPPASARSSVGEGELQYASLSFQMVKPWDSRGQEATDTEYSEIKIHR

Trypanosoma cruzi = test: Trypanosoma cruzi phosphomannomutase and mannose-1-phosphate guanylyltransferase assay; assay type: functional; conditions: 10 µM
[5] = molecular target: T3, Arginase-2, mitochondrial (Homo sapiens) (UniProt P78540); test: in vitro enzyme assay to detect the production of urea directly proportional to the activity of Arginase II; assay type: functional; conditions: 33.3 µM; note: in the data most compounds retested in dose-response had high values
T3 sequence (whole entry): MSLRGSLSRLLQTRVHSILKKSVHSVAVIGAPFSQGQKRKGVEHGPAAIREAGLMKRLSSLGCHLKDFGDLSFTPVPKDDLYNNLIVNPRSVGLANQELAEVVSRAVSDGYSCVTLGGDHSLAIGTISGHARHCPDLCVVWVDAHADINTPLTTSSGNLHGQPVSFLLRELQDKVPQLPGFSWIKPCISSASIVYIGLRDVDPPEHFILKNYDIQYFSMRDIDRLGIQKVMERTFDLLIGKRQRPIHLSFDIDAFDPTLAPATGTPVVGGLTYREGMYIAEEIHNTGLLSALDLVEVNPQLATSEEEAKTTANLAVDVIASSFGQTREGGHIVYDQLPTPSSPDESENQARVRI

[6] = molecular target: T4, Proteasome subunit beta (Trypanosoma cruzi) (UniProt O96673); test: Trypanosoma cruzi proteasome chymotrypsin-like activity (TcProtChymo) assay.; note: in the data most compounds retested in dose-response had high values; assay type: functional; conditions: 9.37 µM
T4 sequence (whole entry): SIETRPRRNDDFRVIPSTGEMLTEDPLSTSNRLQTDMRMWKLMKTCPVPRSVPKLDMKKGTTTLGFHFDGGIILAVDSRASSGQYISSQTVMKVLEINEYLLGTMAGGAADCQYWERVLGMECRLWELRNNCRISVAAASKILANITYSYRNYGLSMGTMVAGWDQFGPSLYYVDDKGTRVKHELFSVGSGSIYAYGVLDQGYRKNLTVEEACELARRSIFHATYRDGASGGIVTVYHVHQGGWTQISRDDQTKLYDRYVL

Homo sapiens = species on record: Homo sapiens; test: To identify inhibition of the IFN signalling (Jak-Stat) pathway via expression of an eGFP reporter gene under the control of an IFN-stimulated response element (ISRE) containing MxA promoter.; assay type: functional; conditions: 30 µM
[7] = molecular target: Shiga toxin 2 (Escherichia coli O157:H7) (UniProt P09385+P09386); test: E. coli 0.157:H7 Shiga Toxin SOP - stx2 screening assay; assay type: functional; conditions: 30 µM
[8] = molecular target: T5, Tyrosyl-tRNA synthetase, putative (Trypanosoma cruzi (strain CL Brener)) (UniProt Q4DSP6); test: Trypanosoma cruzi tyrosyl tRNA synthetase (TcYRS) _High Tyrosine SOP; assay type: functional; conditions: 30 µM; note: in the data most compounds retested in dose-response had high values
T5 sequence (whole entry): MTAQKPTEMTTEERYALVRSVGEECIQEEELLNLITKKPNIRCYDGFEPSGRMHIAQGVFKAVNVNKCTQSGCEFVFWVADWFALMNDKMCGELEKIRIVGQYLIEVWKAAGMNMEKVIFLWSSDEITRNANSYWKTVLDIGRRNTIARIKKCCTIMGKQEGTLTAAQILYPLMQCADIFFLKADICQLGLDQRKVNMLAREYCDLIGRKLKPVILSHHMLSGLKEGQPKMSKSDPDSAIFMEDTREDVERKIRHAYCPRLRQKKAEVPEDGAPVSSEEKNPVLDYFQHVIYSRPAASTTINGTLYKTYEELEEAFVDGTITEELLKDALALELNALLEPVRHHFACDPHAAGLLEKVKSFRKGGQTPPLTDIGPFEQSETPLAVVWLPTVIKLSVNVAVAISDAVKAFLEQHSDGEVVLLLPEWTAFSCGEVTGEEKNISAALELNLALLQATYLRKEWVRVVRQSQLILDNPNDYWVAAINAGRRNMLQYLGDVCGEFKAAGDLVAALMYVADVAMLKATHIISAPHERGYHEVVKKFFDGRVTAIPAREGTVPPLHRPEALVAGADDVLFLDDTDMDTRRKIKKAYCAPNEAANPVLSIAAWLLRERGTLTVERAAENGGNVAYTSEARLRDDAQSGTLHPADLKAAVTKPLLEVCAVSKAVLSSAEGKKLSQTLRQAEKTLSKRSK

[9] = molecular target: T5, Tyrosyl-tRNA synthetase, putative (Trypanosoma cruzi (strain CL Brener)); test: Trypanosoma cruzi tyrosyl tRNA synthetase (TcYRS) SOP; assay type: functional; conditions: 30 µM
[10] = molecular target: Chromo domain-containing protein 1 (Saccharomyces cerevisiae (strain ATCC 204508 / S288c) (Baker's yeast)) (UniProt P32657); test: ScCHD-1 Enzyme Inhibition Assay; assay type: functional; conditions: 30 µM; note: in the data most compounds retested in dose-response had high values
Chain of Chromo domain-containing protein 1 (Saccharomyces cerevisiae (strain ATCC 204508 / S288c) (Baker's yeast)) (P32657 whole entry, the tested form may be a part): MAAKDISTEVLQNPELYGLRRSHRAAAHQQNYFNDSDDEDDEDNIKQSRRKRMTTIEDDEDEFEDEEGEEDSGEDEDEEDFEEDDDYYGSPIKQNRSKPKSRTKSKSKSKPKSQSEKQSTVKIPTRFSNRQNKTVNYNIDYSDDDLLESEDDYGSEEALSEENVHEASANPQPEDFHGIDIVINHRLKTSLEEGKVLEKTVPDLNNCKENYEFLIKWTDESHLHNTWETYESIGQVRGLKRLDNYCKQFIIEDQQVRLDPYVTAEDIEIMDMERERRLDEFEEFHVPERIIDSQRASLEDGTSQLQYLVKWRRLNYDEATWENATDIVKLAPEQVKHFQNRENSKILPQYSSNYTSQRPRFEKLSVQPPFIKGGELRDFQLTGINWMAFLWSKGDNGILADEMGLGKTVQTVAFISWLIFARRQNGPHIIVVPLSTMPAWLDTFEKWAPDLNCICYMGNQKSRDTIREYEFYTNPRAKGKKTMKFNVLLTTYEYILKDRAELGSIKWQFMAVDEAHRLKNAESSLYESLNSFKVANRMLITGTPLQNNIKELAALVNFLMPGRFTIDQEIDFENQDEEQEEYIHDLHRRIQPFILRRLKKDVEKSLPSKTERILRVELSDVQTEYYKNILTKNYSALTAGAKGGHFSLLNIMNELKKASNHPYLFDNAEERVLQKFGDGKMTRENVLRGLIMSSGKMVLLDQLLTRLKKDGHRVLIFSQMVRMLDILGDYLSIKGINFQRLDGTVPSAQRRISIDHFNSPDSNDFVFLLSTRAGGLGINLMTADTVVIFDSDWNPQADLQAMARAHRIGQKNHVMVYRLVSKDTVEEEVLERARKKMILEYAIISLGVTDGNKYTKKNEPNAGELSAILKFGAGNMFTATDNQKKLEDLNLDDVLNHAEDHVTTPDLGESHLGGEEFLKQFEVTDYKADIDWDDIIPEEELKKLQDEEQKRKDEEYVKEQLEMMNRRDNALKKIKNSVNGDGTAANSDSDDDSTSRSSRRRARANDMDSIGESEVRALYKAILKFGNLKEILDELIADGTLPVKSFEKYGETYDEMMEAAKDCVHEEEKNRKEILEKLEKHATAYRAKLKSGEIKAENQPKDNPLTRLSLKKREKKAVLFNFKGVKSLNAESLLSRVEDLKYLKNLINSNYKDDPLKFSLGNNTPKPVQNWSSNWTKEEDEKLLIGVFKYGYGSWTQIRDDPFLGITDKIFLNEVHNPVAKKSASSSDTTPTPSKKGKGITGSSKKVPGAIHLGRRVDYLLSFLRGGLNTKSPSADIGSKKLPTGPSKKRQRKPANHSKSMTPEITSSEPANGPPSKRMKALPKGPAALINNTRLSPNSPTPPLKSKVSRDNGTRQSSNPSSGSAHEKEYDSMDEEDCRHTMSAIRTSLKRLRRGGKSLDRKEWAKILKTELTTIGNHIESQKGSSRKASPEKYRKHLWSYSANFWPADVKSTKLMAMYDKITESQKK

COc1ccc(C(=O)C2CCCN(CCCn3cccn3)C2)c(OC)c1 (stereo not drawn)
Percent Effect [1]: -4.85%
Percent Effect [2]: 5.41%
Percent Effect [3]: -0.805%
Percent Effect [4]: 13.1%
Percent Effect (Trypanosoma cruzi): 7.27%
Percent Effect [5]: 25.5%
Percent Effect [6]: 7.71%
Percent Effect (Homo sapiens): 3.33%
Percent Effect [7]: -4.88%
Percent Effect [8]: 6.92%
Percent Effect [9]: 17.1%
Percent Effect [10]: 77.1%

COCC(=O)N1C[C@@H]2OCCN(Cc3c(C)noc3C)[C@@H]2C1
Percent Effect [1]: -1.15%
Percent Effect [2]: 1.3%
Percent Effect [3]: -3.8%
Percent Effect [4]: -1.81%
Percent Effect (Trypanosoma cruzi): 3.02%
Percent Effect [5]: 17%
Percent Effect [6]: 27.1%
Percent Effect (Homo sapiens): 5.87%
Percent Effect [7]: -14.3%
Percent Effect [8]: 5.79%
Percent Effect [9]: 10.3%
Percent Effect [10]: 24%

COc1cccc([C@@H]2CCN(Cc3ccc4ccccc4n3)C[C@H]2O)c1
Percent Effect [1]: -6.38%
Percent Effect [2]: 5.41%
Percent Effect [3]: -2.79%
Percent Effect [4]: 14.7%
Percent Effect (Trypanosoma cruzi): 4.56%
Percent Effect [5]: 18.5%
Percent Effect [6]: 9.76%
Percent Effect (Homo sapiens): 1.68%
Percent Effect [7]: -2.3%
Percent Effect [8]: 7.98%
Percent Effect [9]: 19.5%
Percent Effect [10]: -2.92%

O=C(Cn1ccc2c(Cl)cccc21)N1CCC2(CC1)OCCO2
Percent Effect [1]: -2.33%
Percent Effect [2]: 10.8%
Percent Effect [3]: 0.188%
Percent Effect [4]: 5.66%
Percent Effect (Trypanosoma cruzi): 1.46%
Percent Effect [5]: 49.3%
Percent Effect [6]: 11.8%
Percent Effect (Homo sapiens): 12.8%
Percent Effect [7]: 1.14%
Percent Effect [8]: 4.79%
Percent Effect [9]: 19.5%
Percent Effect [10]: -2.23%
